# Measured values: PubChem BioAssay AID1259420 (Broad Institute, 2018)
# Values joined by “and” are separate entries in the source; they are usually repeats but may differ in a detail not shown here. Identical values can stand only once. Hit rate of the full screen: of about 1,000 compounds, about 250 (25%) were called active. Another 31% or so got no clear call; they are omitted. The list is a sample of the results. Results with a measured potency or affinity are listed apart. A number with no mark means an inactive call. The rule behind the calls is not given here.
# Test: T. gondii intracellular growth, IFN-gamma absent, dose response, cell-based (AID 1259420);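 note: host cells were HeLa; final incubation lasted 72 hours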
# Details: Toxoplasma gondii growth in host cells, no IFN-gamma
compound,measurement,setting,value
CNCCCC12CCC(c3ccccc31)c1ccccc12,max activity,at 19.5 µM unless noted,17.3%
CCC(=O)N1CC(=O)N2[C@H](C1)[C@H](c1ccc(C#CCC(C)C)cc1)[C@@H]2CO,max activity,at 19.5 µM unless noted,-9.55% [at 5 µM]
O=C(NC1CCCC1)N1CC(=O)N2[C@H](CO)[C@H](c3ccc(C4=CCCCC4)cc3)[C@@H]2C1,max activity,at 19.5 µM unless noted,10.5% [at 0.6 µM]
CS(=O)(=O)N1CC(=O)N2[C@H](CO)[C@@H](c3ccc(C#CCC4CCCC4)cc3)[C@H]2C1,max activity,at 19.5 µM unless noted,17.7% [at 21 µM]
COC(=O)C[C@H]1CC[C@@H]2[C@@H](COc3ccc(NC(=O)Nc4cccc(C#N)c4)cc3C(=O)N2C)O1,max activity,at 19.5 µM unless noted,32.3% and 6.8%
CC=Cc1ccc2n(c1=O)C[C@H]1[C@H](CO)[C@@H](C(=O)Nc3ccc(-c4ccccc4)cc3)[C@@H]2N1C(=O)CC (mixture of isomers),max activity,at 19.5 µM unless noted,-8.34%
CC(=O)NC1=NN(C(C)=O)C(C)(c2ccccc2)S1 (stereo not drawn),max activity,at 19.5 µM unless noted,5.61% [at 0.16 µM]
COc1ccccc1C#Cc1ccc([C@H]2[C@H](CO)N3CCCCN(C(=O)C4CCC4)C[C@@H]23)cc1,max activity,at 10 µM,11.5%
same,max activity,at 19.5 µM,-7.69%
CN(C)CCNC(=O)c1ccc2onc(-c3coc(C4CC4)n3)c2c1,max activity,at 19.5 µM unless noted,24.6%
COc1ccccc1Cn1ncc2c1CCCC2NC(=O)c1cc(-c2cccs2)no1 (stereo not drawn),max activity,at 19.5 µM unless noted,11.7% [at 1.2 µM]
O=C(C1CCOCC1)N1CC(=O)N2[C@H](C1)[C@@H](c1ccc(/C=C/c3ccccc3)cc1)[C@@H]2CO,max activity,at 19.5 µM unless noted,10.5% [at 0.6 µM]
O=C(C1CCC1)N1CC(=O)N2[C@H](CO)[C@H](c3ccc(Br)cc3)[C@H]2C1,max activity,at 19.5 µM unless noted,-11.4% [at 10 µM]
Cc1nc(Cn2cnc(-c3nc(C(=O)NCc4cc(F)cc(F)c4)c4ccccn34)c2)cs1,max activity,at 19.5 µM unless noted,15.4%
COC(=O)c1sccc1S(=O)(=O)N[C@@H]1CC[C@@H](N)C1,max activity,at 19.5 µM unless noted,-5.2%
CN(c1ccccc1)c1ccc2ccc(C(=O)N3CCCC3)cn12,max activity,at 19.5 µM unless noted,-21% [at 0.16 µM]
O=C(c1ccc(F)cc1)N1c2ccccc2Sc2ccc(C(F)(F)F)cc21,max activity,at 19.5 µM unless noted,12.1% [at 10 µM]
O=C(NC1CCCC1)N1CCCCN2[C@@H](CO)[C@@H](c3ccc(-c4cccnc4)cc3)[C@@H]2C1,max activity,at 19.5 µM unless noted,-13.7% [at 2.6 µM]
CCc1ccc(S(=O)(=O)N2CCC3(CCC(C(=O)N4CCCC4)O3)CC2)cc1 (stereo not drawn),max activity,at 19.5 µM unless noted,-11.2% [at 1.2 µM]
CN1C(=O)c2cc(NC(=O)Cc3cccs3)ccc2OC[C@@H]2O[C@H](CC(=O)N[C@@H]3CCN(Cc4ccccc4)C3)CC[C@@H]21,max activity,at 19.5 µM unless noted,32%
CN1C(=O)c2cc(NC(=O)Cc3cccs3)ccc2OC[C@@H]2O[C@H](CC(=O)N[C@H]3CCN(Cc4ccccc4)C3)CC[C@@H]21,max activity,at 19.5 µM unless noted,35.3% and 9.67%
CN1C(=O)c2cc(NC(=O)Cc3cccs3)ccc2OC[C@@H]2O[C@H](CC(=O)NCC3CCCCC3)CC[C@@H]21,max activity,at 19.5 µM unless noted,9.14% [at 0.6 µM]
COc1cccc(C(=O)Nc2ccc3c(c2)C(=O)N(C)[C@@H]2CC[C@H](CC(=O)N[C@H](C)c4ccccc4)O[C@@H]2CO3)c1,max activity,at 19.5 µM unless noted,-19.3% [at 1.2 µM]
Cc1ccccc1-c1ccc([C@H]2[C@H](CO)N3CCCCN(S(=O)(=O)Cc4ccccc4)C[C@@H]23)cc1,max activity,at 19.5 µM unless noted,27%
O=C(NCC1CC1)C1CN(C(=O)c2ccoc2)CC12CCOCC2 (stereo not drawn),max activity,at 19.5 µM unless noted,10.2% [at 0.16 µM]
CS(=O)(=O)N1CC(=O)N2[C@H](C1)[C@@H](c1ccc(C#CCC3CCCC3)cc1)[C@@H]2CO,max activity,at 19.5 µM unless noted,17.8% [at 0.3 µM]
Cc1ccccc1S(=O)(=O)N1CC[C@H]2[C@H](CO)Nc3ccc(-c4ccc(F)cc4)cc3[C@H]21,max activity,at 19.5 µM unless noted,-15.5% [at 5 µM]
CC(C)CNC(=O)C1Cn2ccnc2C2(CCN(c3ncccn3)CC2)O1 (stereo not drawn),max activity,at 19.5 µM unless noted,-6.18%
Fc1cccc(CN2CCC3(CC2)CC(OCC2CC2)CO3)c1 (stereo not drawn),max activity,at 19.5 µM unless noted,-29.4% [at 10 µM]
COc1cccc(-c2nn(CC3CC3)c3c2[C@@H]2CN(C(=O)c4ccccc4)C[C@@H]2C3)c1,max activity,at 19.5 µM unless noted,29.4%
COCC(=O)N1CC(=O)N2[C@H](CO)[C@@H](c3ccc(-c4ccccc4F)cc3)[C@H]2C1,max activity,at 19.5 µM unless noted,10.5% [at 0.3 µM]
O=C(Cc1cccnc1)N1CC(=O)N2[C@H](CO)[C@H](c3ccc(/C=C/c4ccccc4)cc3)[C@@H]2C1,max activity,at 19.5 µM unless noted,-6.67% [at 10 µM]
O=C(Cc1cccnc1)N1CC(=O)N2[C@H](CO)[C@@H](c3ccc(/C=C/c4ccccc4)cc3)[C@@H]2C1,max activity,at 19.5 µM unless noted,14.8%
O=C(Cc1cccnc1)N1CC(=O)N2[C@H](CO)[C@@H](c3ccc(/C=C/c4ccccc4)cc3)[C@H]2C1,max activity,at 19.5 µM unless noted,15.6%
Cc1ccccc1-c1ccc([C@@H]2[C@H](CO)N3C(=O)CN(C(=O)c4ccncc4)C[C@@H]23)cc1,max activity,at 19.5 µM unless noted,13%
COC(=O)/C=c1\sc2nc(=O)c(C)nn2c1=O,max activity,at 19.5 µM unless noted,-11.2% [at 10 µM]
COc1ccccc1-c1ccc(C2[C@@H]3CN(S(=O)(=O)c4ccc(C)cc4)C[C@H]2N3)cc1 (stereo partly drawn),max activity,at 19.5 µM unless noted,22.8%
Cc1cccc(S(=O)(=O)N2CCc3nc(-c4cnn(C)c4)nc(NC4CC4)c3C2)c1,max activity,at 19.5 µM unless noted,-22.6% [at 1.2 µM]
COc1ccc(S(=O)(=O)N2CCC(c3nc4ccc(-c5ccncc5)cn4n3)CC2)cc1,max activity,at 19.5 µM unless noted,-32.4% [at 10 µM]
Cc1nc(N2CCCC2)nc2c1CCN(S(=O)(=O)c1ccccc1)CC2,max activity,at 19.5 µM unless noted,-5.81% [at 10 µM]
CC(C)(C)NC(=O)[C@@H]1CC2CCCCC2CN1C[C@@H](O)[C@H](Cc1ccccc1)NC(=O)[C@H](CC(N)=O)NC(=O)c1ccc2ccccc2n1 (stereo partly drawn),max activity,at 19.5 µM unless noted,-8.44%
CC/C(=C(\c1ccccc1)c1ccc(OCCN(C)C)cc1)c1ccccc1,max activity,at 19.5 µM unless noted,22.1%
CCCNC(=O)c1cc(-c2ccn(CC3CC3)n2)n2ccccc12,max activity,at 19.5 µM unless noted,-19.1% [at 10 µM]
